# From PubChem BioAssay AID422 (Emory University Molecular Libraries Screening Center, 2006)
# Several values for one entry are separate records, joined by “and”; a condition that tells them apart may be missing. Equal values may be shown once. The whole screen tested about 160,000 compounds, of which about 310 (0.19%) were called active. Rule as the data show it: active = inhibition above about 30%; inactive = the rest. For the sample, actives were picked, then their nearest neighbours and some compounds at random. Where a structure was tested more than once in an assay, its records may differ in their call.
# Target: 14-3-3 protein gamma (Homo sapiens) (UniProt P61981)
# Sequence (P61981 whole entry, looked up): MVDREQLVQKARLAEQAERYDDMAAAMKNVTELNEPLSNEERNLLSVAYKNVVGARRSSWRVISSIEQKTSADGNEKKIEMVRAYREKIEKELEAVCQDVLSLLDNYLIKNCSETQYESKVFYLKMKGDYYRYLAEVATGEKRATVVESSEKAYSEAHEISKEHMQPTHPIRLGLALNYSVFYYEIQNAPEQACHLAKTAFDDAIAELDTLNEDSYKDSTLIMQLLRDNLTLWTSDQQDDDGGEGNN
# Experiment: modulators of 14-3-3 gamma protein binding, primary screen, biochemical, fluorescence polarization (AID 422);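 also: 0% = protein plus tracer without compound and 100% = blank with tracer alone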
# Settings: FP, 14-3-3gamma / TMR-pS259-Raf peptide binding; at 40 µM; stronger effect = higher value
row,Structure (SMILES),inhibition
1,CCOC(=O)c1sc2ncnc(N3CCCC(C(=O)OCC)C3)c2c1C (configuration not stated),-2.94% (inactive)
2,O=C(CSc1nc2ccccc2[nH]1)c1cccs1,-10.8% (inactive) and -0.41% (inactive)
3,C=CCSc1nc2ccccc2[nH]1,50.5% (active) and -1.38% (inactive)
4,Cc1c(Cl)c(C)c([N+](=O)[O-])c(O)c1C=Nc1ccc(Br)cc1C(=O)O,46.9% (active)
5,COc1cc(NS(=O)(=O)c2c(C)n[nH]c2C)cc(OC)c1,-0.99% (inactive)
6,COc1ccc(-c2nc(CS(=O)CC(=O)NCc3ccccn3)c(C)o2)cc1 (configuration not stated),99.2% (active)
7,O=C(Oc1ccc(C2NC(=O)c3c(sc4c3CCCC4)N2)cc1)c1ccccc1 (configuration not stated),-5.95% (inactive)
8,O=C1C2CC=C(Cl)CC2C(=O)N1c1ccc(O)cc1 (configuration not stated),-3.22% (inactive)
9,COc1ccc(-n2ncc3c(N4CCCc5ccccc54)ncnc32)cc1,43.9% (active)
10,O=C(O)c1ccccc1C(=O)Nc1cccc2cccnc12,52.6% (active)
11,O=C(Nc1cccc(-c2nc3ccccc3s2)c1)c1cccnc1Cl,-17.9% (inactive)
12,O=C(CCSCc1cccc(F)c1)N1CCc2ccccc21,-8.82% (inactive)
13,Cc1ccccc1CN1CCN(CC(=O)NCc2cccs2)C1=O,-7.12% (inactive)
14,CCCC(=O)N(c1ccc2oc(C)c(C(=O)OC)c2c1)S(=O)(=O)c1cc([N+](=O)[O-])ccc1C,-23.1% (inactive)
15,O=C(Nc1ccc(-c2nc3ccc(NC(=O)c4ccc(Br)o4)cc3[nH]2)cc1)c1ccc(Br)o1,-23.6% (inactive)
16,CCN(CC)C(=O)CSc1nc2ccccc2n1S(=O)(=O)c1cccc([N+](=O)[O-])c1,-1.43% (inactive)
17,O=C(Nc1ccccc1C(F)(F)F)c1ccc(SC2CCCCC2)c([N+](=O)[O-])c1,-3.43% (inactive)
18,COc1ccc(C2C3=C(CCCC3=O)OC3=C2C(=O)CCC3)cc1,0.11% (inactive)
19,N#Cc1c(N2CCCCCC2)ncc2cc3ccccc3nc12,143% (active)
20,COc1cc(NS(=O)(=O)c2ccc3c(c2)CCN3C(C)=O)cc(OC)c1,0.2% (inactive)
21,COc1ccc([N+](=O)[O-])cc1NC(=O)c1c([N+](=O)[O-])cnn1C,-2.94% (inactive)
22,O=C(Nc1ccc(-c2nnc(-c3ccccc3)o2)cc1)c1ccc(Br)o1,116% (active)
23,O=C(NC1CCCCNC1=O)c1ccc(N2CC3CC(C2)c2cccc(=O)n2C3)c(NC(=O)c2ccccc2Br)c1 (configuration not stated),-4.63% (inactive)

row,Structure (SMILES),inhibition
1,CSc1nnc2c(n1)OC(c1ccccc1Cl)Nc1ccccc1-2 (configuration not stated),31.9% (active)
2,c1ccc2[nH]c(-c3nc4ccccc4[nH]3)nc2c1,-4.13% (inactive)
3,CC1=C(C(=O)OCC2CCCO2)C(c2ccccc2Cl)C2=C(CCCC2=O)N1 (configuration not stated),-2.91% (inactive)
4,Cn1c(SCc2ccccc2Br)nnc1-c1ccc([N+](=O)[O-])cc1,-3.43% (inactive)
5,CCC(=O)N1CCc2cc(OC)c(OC)cc2C1COc1cccc(C(F)(F)F)c1 (configuration not stated),-6% (inactive)
6,O=C(c1ccco1)N1CCN(c2cccc(Cl)c2)CC1,-9.3% (inactive)
7,CC(=O)Oc1ccccc1C(=O)NCCc1ccccc1,3.04% (inactive)
8,O=C(OCC(=O)N1CCCC1)c1ccco1,-8.04% (inactive)
9,O=C(C1CCC(Cn2c(=O)[nH]c3ccccc3c2=O)CC1)N1CCN(Cc2ccccc2)CC1 (configuration not stated),-3.1% (inactive)
10,CC1CCN(S(=O)(=O)c2ccc3ncn(CC(=O)N4CCN(Cc5ccccc5)CC4)c(=O)c3c2)CC1,1.95% (inactive)
11,Cc1cccc(-n2ncc3c(N4CCc5ccccc54)ncnc32)c1,-10.6% (inactive) and 1.75% (inactive)
12,CCCCNC(=O)C1CCC(=O)N1CCc1ccccc1 (configuration not stated),-1.84% (inactive)
13,O=C1NC(c2ccc(Cl)cc2)C(C(=O)c2ccccc2)C(O)(C(F)(F)F)N1 (configuration not stated),9.54% (inactive)
14,CSc1cccc(NC(=O)C2c3ccccc3C(=O)N3CCc4ccccc4C23)c1 (configuration not stated),-1.47% (inactive)
15,CCc1ccc(OCCSc2nc3ccccc3c(=O)[nH]2)cc1,-1.81% (inactive)
16,O=C(Cn1cnc([N+](=O)[O-])c1)C1CC1,7.38% (inactive)
17,COc1ccc(CN2C(=O)CCC2(C)C(=O)NC2CCCCCC2)c(OC)c1 (configuration not stated),-7.62% (inactive)
18,O=C1c2cccc3cccc(c23)C(=O)N1c1cccc(O)c1,-4.23% (inactive)
19,Nc1ccc2c3c(cccc13)C(=O)NC2=O,14.8% (inactive)
20,CSc1nc(OCC(=O)c2ccccc2)c2c3c(sc2n1)CCCC3,4.08% (inactive)
21,CCN1C(=O)c2cccc3c(N)ccc1c23,5.38% (inactive)
22,O=c1c2ccc(-c3ncc(-c4ccccc4)o3)c3cccc(c32)c2nc3cccc4cccc(c43)n12,-3.12% (inactive)
23,COc1cc(C2Nc3ccccc3NC3=C2C(=O)CC(c2ccccc2Cl)C3)cc(Cl)c1O (configuration not stated),-12.8% (inactive)

row,Structure (SMILES),inhibition
1,CC(=O)Nc1ccccc1Sc1ccc2c3c(cccc13)C(=O)N(c1ccc(C)cc1)C2=O,-10.1% (inactive)
2,COc1cccc(C=Nc2cccc(C(=O)Nc3cccc4ccccc34)c2)c1O,2.57% (inactive)
3,COc1ccc(NC(=O)Nc2cccc3cccnc23)cc1,-2.7% (inactive)
4,O=C(Nc1nc(-c2cccs2)cs1)c1ccc(S(=O)(=O)N2CCc3ccccc3C2)cc1,-43.5% (inactive)
5,CC(=O)COc1cc(C)cc2oc(=O)c(Cc3ccccc3)c(C)c12,4.62% (inactive)
6,Cc1ccc(C2OC3(C(=O)c4ccccc4C3=O)C3C(=O)N(c4ccc(Br)cc4)C(=O)C23)cc1 (configuration not stated),-39.8% (inactive)
7,Cc1ccc2c(c1)-c1cccc3cccc(c13)C2=O,3.94% (inactive)
8,CCCCCn1c(=O)[nH]c2cc(C(=O)NC(C)C)ccc2c1=O,-3.1% (inactive)
9,O=S(=O)(Nc1ccccn1)c1ccccc1,-1.79% (inactive)
10,O=C1Nc2ccccc2C1=Nc1ccc(O)cc1,87.3% (active)
11,CCC(C(=O)Nc1c2c(nn1-c1ccc([N+](=O)[O-])cc1)CSC2)c1ccccc1 (configuration not stated),-13.7% (inactive)
12,COC(=O)C1=CN(C)C=C(C(=O)OC)C1c1cc(OC)ccc1OC,1.92% (inactive)
13,CCC(=O)N1CCc2cc(S(=O)(=O)CCC(=O)N3CCN(c4cccc(OC)c4)CC3)ccc21,3.36% (inactive)
14,Cc1c(Cl)cccc1NC(=O)c1cc(S(=O)(=O)N2CCC(C)CC2)ccc1F,-5.5% (inactive)
15,CCOc1ccc(N=Cc2c(O)c(C(=O)Nc3ccccc3C)cc3ccccc23)cc1,79.8% (active)
16,COc1ccc(-c2nc(CS(=O)CC(=O)NCc3cccnc3)c(C)o2)cc1OC (configuration not stated),-5.12% (inactive)
17,COc1ccc(CNCC2OCCc3ccccc32)cc1OC (configuration not stated),-5.29% (inactive)
18,CC1CC(C)CN(C(=O)c2cc3c(=O)oc4ccccc4c3s2)C1 (configuration not stated),-6.3% (inactive)
19,Cc1[nH]c2ccccc2c1C(=O)CSc1nc2ccccc2s1,-9.51% (inactive)
20,CCOc1ccc(C2Nc3ccccc3-c3nnc(SC)nc3O2)cc1C (configuration not stated),-68.8% (inactive)
21,CCCCOC(=O)c1cc(-c2ccccc2)nc2ccc(Br)cc12,2.65% (inactive)
22,O=c1cc(-c2ccccc2)nc(SCCOc2ccc(Cl)cc2)[nH]1,-2.33% (inactive)
23,Fc1ccc(Nc2nc(NCc3ccccc3)c3ccccc3n2)cc1,-3.64% (inactive)

row,Structure (SMILES),inhibition
1,CSc1ccc(-c2nc3ccc(Cl)cn3c2Nc2ccc3c(c2)OCO3)cc1,-19% (inactive)
2,COc1cc2c(=O)n(CC3CCCO3)c(=O)n(CC(=O)c3ccc(Br)cc3)c2cc1OC (configuration not stated),-0.78% (inactive)
3,Cc1cccc2cc(C#N)c(N3CCCC3)nc12,-5.89% (inactive)
4,CCN(CC)c1ccc2cc(C(=O)NC(C)=O)c(=Nc3ccccc3OC)oc2c1,133% (active)
5,O=C(Nc1nccs1)c1cc2cc(Cl)ccc2oc1=Nc1ccc(Br)cc1,-1.07% (inactive)
6,COC(=O)C1=C(C)NC2=C(C(=O)CC(c3ccccc3Cl)C2)C1c1ccc2c(c1)OCO2 (configuration not stated),-2.26% (inactive)
7,CC(C)CCNC(=O)c1ccc2c(c1)N(Cc1ccccc1)C(=O)CS2,3.32% (inactive)
8,CCC(C)(C(=O)NC1CCCCC1)N(C(=O)CC1NC(=O)NC1=O)c1ccccc1 (configuration not stated),-2.16% (inactive)
9,Cc1ccc(-c2cc(C(=O)OCC(C)C)c3cc(C)ccc3n2)cc1,3.92% (inactive)
10,O=C(Nc1ccccc1O)c1ccco1,-6.85% (inactive)
11,S=c1[nH]nc(-c2cccs2)n1Cc1ccc2c(c1)OCO2,-5.66% (inactive)
12,Cc1ccc(-c2nnc(NCc3ccccc3)c3ccccc23)cc1S(=O)(=O)N1CCOCC1,-13.1% (inactive)
13,CN(C)c1ccc(Nc2cc(N3CCCC3)c3noc4c3c2C(=O)c2ccccc2-4)cc1,-88.4% (inactive)
14,CC(C)CN(CC(C)C)S(=O)(=O)c1ccc(Br)cc1,-5.87% (inactive)
15,CC(C)c1ccc(NC(=O)c2ccc(F)c(S(=O)(=O)NCc3ccccc3Cl)c2)cc1,-7.39% (inactive)
16,COc1ccc(C)cc1NC(=O)C1(S(=O)(=O)c2ccc(Cl)cc2)CC1,-7.62% (inactive)
17,CCSCCOC(=O)C1=C(C)NC(=O)NC1c1ccc(OC)cc1 (configuration not stated),-1.92% (inactive)
18,CC(C)(C)c1ccc(C(=O)NCc2n[nH]c(=S)n2-c2cccc(C(F)(F)F)c2)cc1,4.88% (inactive)
19,CN1CCc2c(n(-c3ccccc3)c3ccccc23)C1=O,-14.8% (inactive)
20,CSCCC(NS(=O)(=O)c1cccs1)C(=O)Nc1ccc(F)cc1 (configuration not stated),-1.64% (inactive)
21,CCOC(=O)C(NC(=O)c1ccc(OC)cc1)(NC1CCCCC1)C(F)(F)F (configuration not stated),-6.18% (inactive)
22,CN(C)/C=C1/Nc2ccccc2C1=O,-0.95% (inactive)
23,O=C(OCCN1C(=O)c2ccccc2C1=O)c1ccc([N+](=O)[O-])cc1,5.13% (inactive)
